# Data from PubChem BioAssay (EPA / NIEHS).
# Calls of active or inactive are those of the source. Rule for the calls: active = hit-call score of the fitted dose curve at least 0.9, where 1 is the maximum; inactive = score below 0.9.
# Assay: CCTE_Harrill_HTTr_Apoptosis_MCF7: CCTE's 6-hour Apoptosis Assessment for the High-Throughput Transcriptomics (HTTr) Platform, in MCF-7 cells cultured in DMEM + 10% fetal bovine serum, Harrill Lab (AID 2284011)
# From the text: This is a cell-based assay that evaluates apoptosis using high content imaging to evaluate activation of caspase-3/7 using the CellEvent Caspase 3/7 Green detection reagent in 384-well format.One of seven assay components measured from the CCTE_Harrill_HTTr_Apoptosis assay. This was part of a full screening experiment. This is a cell-based assay that evaluates apoptosis in MCF-7 cells cultured in DMEM + 10% fetal bovine serum. High content imaging is used to evaluate activation of caspase-3/7 using the CellEvent Caspase 3/7 Green detection reagent. Measurements are taken at 6 hours after chemical dosing in 384-well format.The assay component endpoint CCTE_Harrill_HTTr_Apoptosis_MCF7 was analyzed with bidirectional fitting relation to DMSO as the negative control and baseline of activity. Using a type of viability reporter, gain-of-signal activity can be used to evaluate activation of caspase-3/7 using the CellEvent Caspase 3/7 Green detection reagent to understand changes in apoptosis. To generalize the intended target to other relatable targets, this assay endpoint is annotated to cell cycle, where the subfamily is apoptosis.
# Chemicals were tested in MCF7 cells in an eight point dilution series with a six hour exposure duration.
SMILES,outcome,AC50
N#CC(Br)Br,inactive,
Nc1ccc([N+](=O)[O-])cc1,inactive,
Clc1ccc(C(c2ccc(Cl)cc2)C(Cl)Cl)cc1,inactive,
[O-][Cl+]O,inactive,
Nc1cc(Cl)cc(C(=O)O)c1Cl,inactive,
O=C(N[C@H](c1ccccc1)[C@@H]1CN2CCC1CC2)c1c(Cl)ccc(C(F)(F)F)c1Cl,inactive,
c1ccc2c(c1)-c1cccc3cccc-2c13,inactive,
OCCOCCO,inactive,
Cc1ccc(N)c(N)c1,inactive,
c1ccc(C2CO2)cc1 (stereo not given),inactive,
c1ccc(N=Nc2ccccc2)cc1,inactive,
Clc1ccc(C(c2ccc(Cl)cc2)C(Cl)(Cl)Cl)cc1,inactive,
CC(C)N(Cc1ccccc1)C(=O)C(C)(C)C,inactive,
O=C(Nc1ccccc1)c1ccccc1I,inactive,
C1=Cc2cccc3cccc1c23,inactive,
CC(O)CCO (stereo not given),inactive,
COC(=O)c1ccccc1N,inactive,
O=C1CCCO1,inactive,
O=C(O)C1C2CCC(O2)C1C(=O)O (stereo not given),inactive,
CCC(C)c1ccc(O)cc1 (stereo not given),inactive,

SMILES,outcome,AC50
CN(C)[C@@H]1C(=O)C(C(N)=O)=C(O)[C@@]2(O)C(=O)C3=C(O)c4c(O)cccc4[C@@](C)(O)[C@H]3C[C@@H]12,inactive,
CNC(=O)Oc1cccc2c1OC(C)(C)C2,inactive,
CCCCOC(=O)c1ccccc1C(=O)OCc1ccccc1,inactive,
C=CCc1ccc2c(c1)OCO2,inactive,
c1ccc2c(c1)oc1ccccc12,inactive,
O=P(OCCCl)(OCCCl)OCCCl,inactive,
Oc1ccc2ccc3cccc4ccc1c2c34,,48.2 µM (active)
O=[N+]([O-])C(Br)(CO)CO,inactive,
CCCCCCCCOC(=O)c1ccc(C(=O)OCCCCCCCC)c(C(=O)OCCCCCCCC)c1,inactive,
Nc1ccc(N=Nc2ccccc2)cc1,inactive,
Nc1ccc(Cl)cc1N,inactive,
C[C@]12C=CC3=C4CCC(=O)C=C4CC[C@H]3[C@@H]1CC[C@@H]2O,inactive,
OCCCl,inactive,
Cc1cc(N=Nc2ccccc2C)ccc1N,inactive,
CO[C@@H]1[C@H](OC(=O)NC(=O)CCl)CC[C@]2(CO2)[C@H]1[C@@]1(C)O[C@@H]1CC=C(C)C,inactive,
ClC1=C(Cl)C2(Cl)C3C(Cl)C=CC3C1(Cl)C2(Cl)Cl (stereo not given),inactive,
CS(=O)(=O)NC(=O)c1cc(Oc2ccc(C(F)(F)F)cc2Cl)ccc1[N+](=O)[O-],inactive,
CCOC(=O)[C@]1(c2ccccc2)Oc2ccccc2[C@@H]1N,inactive,
N#CC(Br)(Br)C(N)=O,inactive,
CN(C)C(=O)Nc1ccc(Cl)cc1,inactive,
